Data reported in PubChem BioAssay (EPA / NIEHS).
Activity calls are given as the source filed them. The calls were made as follows: active = hit-call score of the fitted dose curve at least 0.9, where 1 is the maximum; inactive = score below 0.9.

System: not listed separately
Assay: CCTE_Padilla_ZF_Score.General: CCTE's 144 Hour Post-fertilization zebrafish Assay Score for General Malformation, Padilla Lab (AID 2284411)
Outline: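 Malformation, death and hatching were scored at 6 dpf by two blinded observers under a stereo microscope. Embryos were dosed singly from 6-8 hpf in sealed plates of 10% Hanks' at 26C and rinsed on 5 dpf; DMSO baseline.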
For `CCn1c2ccccc2c2cc(N)ccc21`, the outcome was “inactive”.
For `CCCCCCCCCC=O`, the outcome was “inactive”.
For `CC(C)c1ccc(C(C)C)cc1`, the outcome was “inactive”.
For `CCCCC(CC)COCCC#N` (stereo unspecified), the outcome was “inactive”.
In the case of `O=C1CCCCCCCCCCCCCCO1`, the outcome is reported as “inactive”.
With `O=C(O)c1cn(C2CC2)c2cc(N3CCNCC3)c(F)cc2c1=O` the outcome was “inactive”.
In the case of `CCCCCCCCC=O`, the outcome is reported as “inactive”.
For `O=[N+]([O-])c1cc(C(F)(F)F)ccc1Cl`, the outcome was “inactive”.

System: TTR (gene 7276)
Assay: CCTE_GLTED_hTTR_0.125uM: CCTE's human Transthyretin (hTTR) Inhibition Assay, with 0.125uM TTR, Great Lakes Toxicology and Ecology Division (GLTED) Lab (AID 2284431);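 also: hits lower the fluorescence signal relative to DMSO baseline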
Outline: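 TTR 0.125uM + test chemical, 2 h; ANSA probe displacement; ex 380/em 475 fluorescence; signal loss vs DMSO control.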
In the case of `CSc1nc(NC2CC2)nc(NC(C)(C)C)n1`, the AC50 is reported as 10.8 µM (active).
In the case of `O=Nc1ccc(Nc2ccccc2)cc1`, the AC50 is reported as 7.46 µM (active).
With `O=C(Oc1ccccc1)c1ccc(O)cc1` the AC50 was 0.326 µM (active).
With `CCCCCCCCCC=O` the AC50 was 9.95 µM (active).
For `CCCCCCCCCCCCCC(=O)O`, the AC50 was 1.93 µM (active).
With `CC(C)=CCCC(C)=CCCC(C)=CCO` the AC50 was 19.9 µM (active).
In the case of `O=c1cc(-c2ccccc2)oc2cc(O)cc(O)c12`, the AC50 is reported as 0.06 µM (active).
For `CCCCCCCCCCCCCOS(=O)(=O)O`, the AC50 was 1.6 µM (active).
